# Source: PubChem (National Center for Advancing Translational Sciences (NCATS))
# The list is not random: actives were taken first. Their share in the collection is about 2.4%.
# Pol beta inh-1: qHTS Assay for Inhibitors of DNA Polymerase Beta; Pol beta primer extension/strand displacement, fluorescence kinetic; Potency, µM (series often up to 114 µM), most hits filed as inhibitors; AID 485314, 2010; P06746; 1.3% of 340,000 active
#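 Enzyme-only controls used 10 nM Pol beta; buffer lacking enzyme served as negative control. Compound preincubated 15 min, then 50 nM substrate added; 0 and 10 min reads at room temperature.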
# Pol eta inh-1: qHTS for Inhibitors of Polymerase Eta; 1.2% of 390,000 active; recombinant Pol eta, fluorescent DNA replication assay; Potency, µM (titrated, usually from 114 µM), hits mostly inhibitors; DNA polymerase eta (Homo sapiens), Q9Y253
#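 Pol eta at 10 nM preincubated with compounds 15 min at room temperature; reaction started with fluorescent substrate (50 nM final) and read kinetically at 0 and 10 min.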
# Pol kappa inh: qHTS for Inhibitors of Polymerase Kappa; DNA polymerase kappa (Homo sapiens), Q9UBT6; AID 588579, 2011; 0.53% of 400,000 active; Potency, µM (top dose mostly 107 µM), most hits filed as inhibitors; purified Pol kappa, fluorescent DNA synthesis assay, 10 min
# Target sequence (Q9UBT6 whole entry, looked up): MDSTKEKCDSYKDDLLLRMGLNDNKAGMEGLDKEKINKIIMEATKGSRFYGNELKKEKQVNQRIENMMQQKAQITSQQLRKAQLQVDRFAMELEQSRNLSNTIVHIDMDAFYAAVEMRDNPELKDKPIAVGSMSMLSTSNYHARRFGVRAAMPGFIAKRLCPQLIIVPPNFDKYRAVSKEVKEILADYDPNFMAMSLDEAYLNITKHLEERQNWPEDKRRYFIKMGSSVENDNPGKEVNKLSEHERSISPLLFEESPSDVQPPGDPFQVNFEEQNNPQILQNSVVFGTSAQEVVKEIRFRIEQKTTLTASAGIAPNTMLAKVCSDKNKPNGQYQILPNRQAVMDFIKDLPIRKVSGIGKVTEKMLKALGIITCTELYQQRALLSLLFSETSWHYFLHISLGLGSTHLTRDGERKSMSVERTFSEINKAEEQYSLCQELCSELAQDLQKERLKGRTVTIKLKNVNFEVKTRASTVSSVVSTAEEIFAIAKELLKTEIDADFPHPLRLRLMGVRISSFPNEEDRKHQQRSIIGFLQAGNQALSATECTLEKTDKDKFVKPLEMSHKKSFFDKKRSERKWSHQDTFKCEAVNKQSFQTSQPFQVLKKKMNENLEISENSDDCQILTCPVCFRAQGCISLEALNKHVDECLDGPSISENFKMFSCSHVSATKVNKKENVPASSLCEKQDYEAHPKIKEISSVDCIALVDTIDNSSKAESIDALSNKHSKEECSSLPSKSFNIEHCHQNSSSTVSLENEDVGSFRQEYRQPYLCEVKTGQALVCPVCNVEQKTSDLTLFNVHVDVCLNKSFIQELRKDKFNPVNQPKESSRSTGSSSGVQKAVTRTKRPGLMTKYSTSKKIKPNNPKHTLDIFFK
#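 Readout: fluorescence, taken kinetically at 0 and 10 min. Conditions: 10 nM Pol kappa, 15 min RT compound preincubation, 50 nM substrate final. Controls: enzyme-free buffer wells.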
# FEN1 inh: qHTS Assay for the Inhibitors of Human Flap endonuclease 1 (FEN1); P39748; Recombinant FEN1 flap cleavage, fluorescence, 15 min; Potency, µM (doses to about 114 µM), usual class: inhibitors; 0.35% of 390,000 active; also: nearly all actives have a fitted effect of over 65% in size
#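 Compounds are tested as a concentration series against 10 nM FEN1; after a 15 min room-temperature preincubation, 50 nM substrate starts cleavage, with plate reads at 0 and 15 min. Normalized responses are fitted by a Hill equation.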
# Pol iota inh: qHTS for Inhibitors of Polymerase Iota; DNA polymerase iota (Homo sapiens), Q9UNA4; Pol iota fluorescent replication assay, 10 min; Potency, µM (titrated, usually from 115 µM), most hits filed as inhibitors; 1% of 390,000 active; AID 588590, 2011
#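 Fluorescent replication assay read twice, at 0 min and 10 min after adding 50 nM (final) substrate. Enzyme (10 nM) and compounds were first incubated 15 min at room temperature; enzyme-free buffer wells were negative controls.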
# TDP1 inh: qHTS Assay for Inhibitors of Tyrosyl-DNA Phosphodiesterase (TDP1) | Tyrosyl-DNA phosphodiesterase 1 (Homo sapiens), Q9NUW8 | recombinant TDP1, AlphaScreen DNA substrate cleavage | Potency, µM (titrated, usually from 130 µM), most hits filed as inhibitors | 0.28% of 350,000 active; also: nearly all actives have a fitted effect of over 40% in size
#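 Recombinant E. coli-expressed Tdp1 (1 nM) preincubated with compound 15 min at RT, then 5'-biotin/3'-phosphotyrosine-FITC DNA substrate (15 nM) added for 5 min. AlphaScreen beads (10 ug/ml) added, 10 min RT; tyrosine-FITC cleavage read as signal loss.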
# Pol beta inh-2: Inhibitors of DNA Polymerase Beta: Hit validation; shares compounds with Pol beta inh-1; AID 540280, 2011; Potency, µM, most hits filed as inhibitors; Pol beta primer extension/strand displacement, fluorescence kinetic; 87% of 250 active; calls by dose curve
# Klenow inh: Inhibitors of DNA Polymerase Beta: Hit Validation in Klenow Fragment Assay. shares compounds with Pol beta inh-1. Klenow exo- polymerase counter-screen, fluorescent DNA substrate. activity change, negative = inhibition, % at 57.1 µM. 250 tested, under 10 active
# HIV RT inh: Inhibitors of DNA Polymerase Beta: Hit Validation in HIV-RT Assay | AID 540301, 2011 | shares compounds with Pol beta inh-1 | HIV-1 RT polymerase activity, counter-screen | 250 tested, under 10 active | activity % (negative = inhibition, positive = activation), % at 57.1 µM
# POLB inh gel: Inhibitors of DNA Polymerase Beta: Hit Validation in Radiolabeled Extension Assay. radiolabeled primer extension gel assay, phosphorimager. 91% of 110 active. shares compounds with Pol beta inh-1. inhibition, % at 10 µM;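 active = inhibition at 10 µM of 30% or more; inconclusive = no clear call, values can overlap the other calls; inactive = inhibition at 10 µM under 30%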
# PGK validate: qHTS for inhibitors of Phosphogylcerate Kinase: Hit Validation Screen. TbPGK coupled GAPDH assay, Kinase-Glo luminescence. AID 686980, 2013. Potency, µM (titrated, usually from 57.5 µM), actives largely listed as inhibitors. 79% of 500 active. shares compounds with Pol kappa inh; also: nearly all actives have a fitted effect of over 65% in size
# POLI cherry-pick: qHTS for Inhibitors of Polymerase Iota: Confirmatory Assay for Cherry-picked Compounds; shares compounds with Pol kappa inh; Potency, µM, most hits filed as inhibitors; Pol iota primer extension, TAMRA/BHQ fluorescence; 77% of 1,500 active; AID 720496, 2013
# Pol eta inh-2: qHTS for Inhibitors of Polymerase Eta: Confirmatory Assay for Cherry-picked Compounds | shares compounds with Pol eta inh-1 | Pol eta primer extension, TAMRA/BHQ fluorescence, 10 min | Potency, µM, most hits filed as inhibitors | 64% of 2,600 active | AID 720502, 2013
# Hits are given with their value; – = inactive; ? = inconclusive; · = no result shown; [ ] = dose if it differs, or a comment. Unless noted, calls follow the shape of the dose curve; as a rule, active = well fitted curve in the direction sought with a large enough effect; inconclusive = small, poorly fitted or top-dose-only effect, or another doubt; inactive = no such curve, though single readings can be large; an effect the other way counts as inactive or inconclusive.
SMILES,Pol beta inh-1,Pol eta inh-1,Pol kappa inh,FEN1 inh,Pol iota inh,TDP1 inh,Pol beta inh-2,Klenow inh,HIV RT inh,POLI cherry-pick,others
Cc1ccc(-n2c(=O)c3c(cnn3C)n(CC(=O)Nc3cc(C)ccc3C)c2=O)cc1,–,–,–,–,–,–,·,·,·,·,
c1coc(-c2nnc3sc(Cc4cccs4)nn23)c1,13µM,28µM,20µM,56µM,7.9µM,·,22,–,–,?,POLB inh gel=36;Pol eta inh-2=?
COc1cccc(/C=C/c2cnc3ccccc3n2)c1OC,·,·,–,–,–,·,·,·,·,·,
CS(=O)(=O)c1ccccc1NC(=O)COc1ccccc1C(=O)Nc1ccccc1,·,·,–,–,?,·,·,·,·,·,
Cc1ccc(-n2cccc2/C=C2/C(=N)N3C(=NC2=O)SN=C3S(C)(=O)=O)cc1,16µM,32µM,?,?,18µM,–,16,–,–,84,Pol eta inh-2=67
COC(=O)c1ccccc1NC(=O)c1ccc2nccnc2c1,3.2µM,32µM,?,–,?,–,35,–,–,·,Pol eta inh-2=?
O=C(O)c1cc(-c2ccc(N3CCOCC3)cc2)nn1-c1ccc(F)cc1,–,–,–,–,–,–,·,·,·,·,
CCOC(=O)c1cc(-c2ccc(N3CCOCC3)cc2)nn1-c1ccccc1C(=O)O,13µM,?,–,–,?,1.6µM,20,–,–,?,
S=C(NCCCc1cnc[nH]1)NCCCN(Cc1ccc(Cl)cc1)c1ccc(-c2ccccc2)cn1,·,·,–,–,–,·,·,·,·,·,
Cc1ccc(C(=O)NCC(c2ccc3c(c2)OCO3)N2CCN(C)CC2)cc1C (stereo not given),–,–,–,–,?,–,·,·,·,·,
Cc1ccc(C(=O)N/N=C/c2cn(Cc3ccccc3)c3ccccc23)cn1,–,–,–,–,–,–,·,·,·,·,
CCCN(C(=O)c1cc2c(s1)CCC2)c1c(N)n(Cc2ccccc2)c(=O)[nH]c1=O,10µM,25µM,?,–,?,·,22,–,–,?,POLB inh gel=91;Pol eta inh-2=76
Cc1ccc(NC(=O)c2c3c(nc4ccccc24)CCC3)cc1S(=O)(=O)N(C)C,10µM,?,79µM,–,22µM,–,35,–,–,·,POLB inh gel=89;Pol eta inh-2=?
